Source: the OligoGym collection

The sequences below were run against TXNDC17 (assay: pooled miR-30 sensor sort-seq; sequence = guide strand). Details: shRNA.
Further: reference of the scale not given here.

| Sequence | sensor-assay potency score (higher = more potent) |
| --- | --- |
| TTACTTTCAAGTTTTTTCTGAA | 0.123 |
| TTCTGAAGTCATTATTTGGATC | -0.868 |
| TTTTTCTGAAGTCATTATTTGG | -1.37 |
| AAGACACTCAGATTCTACCAGT | -0.12 |
| TTTCTGAAGTCATTATTTGGAT | -0.595 |
| AGTAGATGAACACACATCCTTC | -1.77 |
| TAGATGAACACACATCCTTCAC | -0.655 |
| TTTTCTGAAGTCATTATTTGGA | -0.354 |
| ATTGATACTAGAACAAATCAGG | -0.62 |
| TTAAGTAGTGTAGGCACTGCTG | -0.868 |
| TAAGTAGTGTAGGCACTGCTGT | -0.733 |

What follows are sequences tested against TXNDC2 in the same assay as above. Details: shRNA.

| Sequence | sensor-assay potency score (higher = more potent) |
| --- | --- |
| TTGGGGATGTCAATCTCCTTGG | -0.981 |
| TAGGATGTCACCCTCCTTGGAT | -0.739 |
| TTTTATAAAACTGAAAGGTTGG | -0.0568 |
| TCTTCTAGGGACTTGGGGCTGT | -0.62 |
| AAGAATGGTCTGATGGTCCTGC | 0.56 |
| TTCTTCTGAGGACTTGGGGAGG | -1.18 |
| TTCTTCTTCAGGCTTTAGGATG | -1.62 |
| TCTTCTGAGGACTTGGGGCTGT | -0.284 |
| TTTCCAAGAACTCTAGGGCCAG | -0.912 |
| TTTTTTATAAAACTGAAAGGTT | -0.527 |
| TTTTTCTGAGGACTTGGGGAGG | -1.18 |
| TTCCAAGAACTCTAGGGCCAGG | -1.16 |

What follows are sequences tested against UBA1 in the same assay as above. Details: shRNA.

| Sequence | sensor-assay potency score (higher = more potent) |
| --- | --- |
| TTTAACTTCGTGACATCCCAGG | -0.746 |
| ATTCTTGTAGGAGTCAAGCTGT | 0.0651 |
| TACTTTGACCTGACTGACGATG | -0.507 |
| TTCTTAGGTACTTTGACCTGAC | 0.097 |
| TTCTCTTGCAGGTCTGAGCCAA | -0.695 |
| TATGTCTGCTTCACTGCCGTTC | -0.544 |
| TTAGGTACTTTGACCTGACTGA | -0.00997 |
| TATAGTACTGGTGACGTGGTGC | 0.491 |
| TTCCGGTAGTAGACACAGCGGC | -0.978 |
| TTCTTGAGCAGCTCACAGCCAA | -0.992 |
| TTGACATCAAAGGTGAGCGGGT | -0.267 |
| TTGGTGAGCACCACCACCTGGA | 0.0519 |

Each sequence was assayed against UBA3 in the same assay as above. Details: shRNA.

| Sequence | sensor-assay potency score (higher = more potent) |
| --- | --- |
| ATCTACATCATTAAACACCAAG | -1.38 |
| TAGAACTTTACATGTATCTAAC | -0.95 |
| TAGATAATCCAAAACCTCCTGT | 0.333 |
| TTCTTGTCCATCAACAAGCCCC | -0.667 |
